The values below come from PubChem BioAssay.

The structures appear in SMILES notation. A number with no mark means an inactive call. How the calls were made is not given here.

As usually defined, the inhibition is how much of the control response was suppressed.

Chain of Pantothenate synthetase (Mycobacterium tuberculosis (strain ATCC 25618 / H37Rv)) (P9WIL5 whole entry, looked up): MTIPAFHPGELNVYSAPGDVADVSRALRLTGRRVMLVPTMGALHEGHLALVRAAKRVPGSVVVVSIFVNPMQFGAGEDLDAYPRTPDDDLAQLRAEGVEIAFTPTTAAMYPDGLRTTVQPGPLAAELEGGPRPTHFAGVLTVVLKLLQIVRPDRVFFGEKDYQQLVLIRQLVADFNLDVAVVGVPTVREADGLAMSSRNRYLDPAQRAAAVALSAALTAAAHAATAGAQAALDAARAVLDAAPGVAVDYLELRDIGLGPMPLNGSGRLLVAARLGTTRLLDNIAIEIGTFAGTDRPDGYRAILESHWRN

The test addresses Pantothenate synthetase (Mycobacterium tuberculosis (strain ATCC 25618 / H37Rv)) (UniProt P9WIL5). Kind of test: Recombinant Mtb pantothenate synthetase (PanC) inhibitors, coupled enzyme, confirmatory (AID 375).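 Further: 0% = full reaction with vehicle and 100% = no enzyme background.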 The conditions noted are these: coupled enzyme assay; at 10 µM, stronger effect = higher value.
`CCCC(=O)N1CC(=O)Nc2ccc(C)cc2C1c1ccc(F)cc1` (stereo not given): the inhibition is 0%.
`S=c1[nH]nc(-c2ccco2)n1-c1cccc2ccccc12`: the inhibition is 0%.
The same measure for `COc1ccccc1C(=O)Nc1ccc(S(=O)(=O)N2CCOCC2)cc1`: 6%; for `CCn1ncc(C2=NOC(C(=O)NCc3ccccc3)C2)c1C` (stereo not given): 6%.
For `O=C(Nc1ccccc1N1CCN(c2ccc(F)cc2)CC1)c1ccccc1`, the inhibition was 0%.
The same measure for `CC(=O)N1CCc2cc(S(=O)(=O)NC(C(=O)NCc3ccccc3)C(C)C)ccc21` (stereo not given): 3%; for `Cn1nc(C(=O)Nc2cccc(C(F)(F)F)c2)ccc1=O`: 0%; for `CSc1nnc(-c2ccc(NC(=O)CCc3ccccc3)cc2)n1C`: 0%.
Then `COc1cc(CN2CCN(C(=O)CC(C)C)CC2)cc(OC)c1O`, with 0%; and `O=C(Nc1ccc2c(c1)OCO2)c1cc2ncc(Br)cn2n1`, with 3%; and `COc1ccc(N2Cc3ccccc3C2)cc1Cl`, with 0%.
Take `CCOC(=O)C1CCCN(c2c(NCc3ccco3)c(=O)c2=O)C1` (stereo not given): the inhibition is 0%.
The same measure for `CC(=O)n1nc(-c2ccco2)nc1SCc1ccccc1`: 0%; for `Cc1cc(NC(=O)COC(=O)C2COc3ccccc3O2)no1` (stereo not given): 4%; for `O=C1CSC(c2cn(-c3ccccc3)nc2-c2ccccc2)N1Cc1ccco1` (stereo not given): 4%.
On to `CCOCCn1c(CN2CCN(CC)CC2)nc2c1c(=O)n(C)c(=O)n2C`, for which the inhibition was 0%.
Then `CCOc1ccc2nc(SCC(=O)N3CCCCCC3)c(C#N)cc2c1`, with 0%; and `Cc1ccc(Oc2ccc(-c3nc(N)nc(N)n3)cc2)cc1`, with 7%.
Then `Cc1sc2nc(SCC(=O)NCCO)n(C)c(=O)c2c1C`, with 0%; and `S=C(N=Nc1ccccc1)NNc1ccccc1`, with 0%; and `COc1ccc(C(=O)Nc2ccc(S(=O)(=O)Nc3onc(C)c3C)cc2)cc1`, with 1%.
With `Cc1cccc(OCC(=O)Nc2ccccc2N2CCN(C(=O)C(C)C)CC2)c1C`, the inhibition was 5%.
Turning to `CC(=O)Nc1nnc(SCC(=O)NCC2CCCO2)s1` (stereo not given), the inhibition is 0%.
As for `CS(=O)(=O)N(CC(=O)NCc1ccncc1)Cc1ccc(Cl)cc1`, the inhibition was 0%.
With `Nn1c(CSc2nc3ccccc3o2)nnc1CSc1nc2ccccc2o1`, the inhibition was 0%.
For `CCCN1CCN(CCCNC(=O)Cn2nc(-c3ccc(Cl)cc3)ccc2=O)CC1`, the inhibition is 0%.
On to `Cc1occc1C(=O)Nc1ccc(S(=O)(=O)N2CCN(C)CC2)cc1`, for which the inhibition was 0%.
For `COc1ccccc1-n1c(C)nnc1SCC(=O)Nc1cccc(C(C)=O)c1`, the inhibition was 0%.
Take `O=C(C(Cc1ccccc1)n1cccc1)N1CCCCCC1` (stereo not given): the inhibition was 8%.
The same measure for `Cc1csc(NC(=O)CCS(=O)(=O)c2ccc(Br)cc2)n1`: 2%; for `COc1ccc(-n2c(=O)cc(N3CCN(Cc4ccccc4)CC3)[nH]c2=O)cc1`: 0%; for `C=C(C)Cn1c(SCC)nc2ccccc2c1=O`: 4%.
Regarding `COc1ccc(N2CCN(C(c3cccs3)C(C)NC(=O)c3ccco3)CC2)cc1` (stereo not given), the inhibition is 0%.
Consider `COc1cccc(C2C(C(N)=O)=C(C)Nc3nc(-c4ccccc4Cl)nn32)c1` (stereo not given), for which the inhibition is 0%.
For `N#CC1=C(SCC(=O)NC2CCCCC2)NC(=O)CC1c1ccco1` (stereo not given), the inhibition was 8%.
For `Cc1cc(=O)oc2ccc(OCC(=O)N(Cc3ccc(F)cc3)Cc3ccco3)cc12`, the inhibition was 0%.
Take `COc1ccc(C(=O)CSc2nnc(-c3ccc(C)cc3)o2)cc1`: the inhibition was 1%.
Then `Cc1nc(NC(=O)C2CC3CCCC(C2)C3=O)sc1C` (stereo not given), with 0%.
As to `COc1ccc(S(=O)(=O)N2CCSC2c2ccccc2)cc1` (stereo not given), the inhibition was 1%.
Then `COC(=O)c1c(NC(=O)CCc2ccc(C)o2)sc(C)c1C`, with 1%.
